Experimental data reported in PubChem BioAssay.
Activity calls are given as the source filed them.

How the values were obtained:
[1] = anti-His antibody binders, primary screen, artefact control for SMM control protein annotation, biochemical, small-molecule microarray, 635 nm fluorescence (AID 1128); settings: anti-His Alexa647 antibody binding, higher = more signal;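 also: score merges feature fluorescence with signal-to-noise for each printed compound spot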
[2] = system: Human papillomavirus type 1a E7 protein (residues 1-88); assay: HPV1a E7 small-molecule binders, primary screen, biochemical, small-molecule microarray, residues 1-88, 635 nm (AID 1129); settings: small-molecule microarray binding, fluorescence 635 nm; higher = more signal
[3] = target: Focal adhesion kinase 1 (Homo sapiens) (UniProt Q05397); assay: small-molecule microarray binders of FAK, primary screen, biochemical, 635/667 nm fluorescence, BSA, DTT (AID 1130); settings: PTK2 binding, 635 nm fluorescence, higher = more signal;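 also: composite of spot emission at 667 nm and signal to noise over triplicate slides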
Chain of Focal adhesion kinase 1 (Homo sapiens) (Q05397 whole entry, looked up): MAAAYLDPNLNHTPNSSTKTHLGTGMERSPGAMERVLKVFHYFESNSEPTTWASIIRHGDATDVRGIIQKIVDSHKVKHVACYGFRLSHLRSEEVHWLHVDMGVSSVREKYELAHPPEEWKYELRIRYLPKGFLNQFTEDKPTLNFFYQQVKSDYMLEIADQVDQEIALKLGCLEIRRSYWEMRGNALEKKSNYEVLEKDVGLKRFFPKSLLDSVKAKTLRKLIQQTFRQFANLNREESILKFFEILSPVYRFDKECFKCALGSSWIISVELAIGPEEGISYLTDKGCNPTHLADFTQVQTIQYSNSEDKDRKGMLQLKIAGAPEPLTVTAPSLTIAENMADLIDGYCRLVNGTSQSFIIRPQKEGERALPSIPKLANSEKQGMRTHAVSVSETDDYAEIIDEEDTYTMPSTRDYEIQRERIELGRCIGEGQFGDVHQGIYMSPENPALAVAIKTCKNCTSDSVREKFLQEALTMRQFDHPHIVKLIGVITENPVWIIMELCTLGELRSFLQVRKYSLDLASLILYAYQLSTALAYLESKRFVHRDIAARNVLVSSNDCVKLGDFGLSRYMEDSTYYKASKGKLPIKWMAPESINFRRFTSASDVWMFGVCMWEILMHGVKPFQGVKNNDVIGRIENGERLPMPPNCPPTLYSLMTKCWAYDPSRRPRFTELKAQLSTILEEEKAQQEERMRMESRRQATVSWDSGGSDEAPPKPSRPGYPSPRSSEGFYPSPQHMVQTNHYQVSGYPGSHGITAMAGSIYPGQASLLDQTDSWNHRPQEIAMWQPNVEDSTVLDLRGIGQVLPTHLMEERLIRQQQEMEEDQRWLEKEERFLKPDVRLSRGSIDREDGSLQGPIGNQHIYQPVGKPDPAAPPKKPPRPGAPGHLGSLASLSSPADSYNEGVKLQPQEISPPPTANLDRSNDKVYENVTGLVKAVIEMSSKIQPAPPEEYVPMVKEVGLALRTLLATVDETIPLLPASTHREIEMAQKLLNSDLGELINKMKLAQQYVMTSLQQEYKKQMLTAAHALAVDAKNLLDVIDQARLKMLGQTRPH

[4] = system: Fibrinogen (Alexa647-labelled); assay: fibrinogen binders on compound microarrays, profiling panel, artefact control for SMM control-protein annotation, biochemical, small-molecule microarray, 635/667 nm fluorescence (AID 1131); settings: fibrinogen-A647 binding fluorescence, higher = more signal;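 also: z-score merges 667 nm fluorescence with per-spot signal-to-noise over triplicate slides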
[5] = target: Follistatin (Homo sapiens) (UniProt P19883); assay: follistatin binders on small-molecule microarrays, primary screen, biochemical, small-molecule microarray, 635/667 nm fluorescence (AID 1132); settings: FST binding, 635 nm fluorescence, higher = more signal
Chain of Follistatin (Homo sapiens) (P19883 whole entry, looked up): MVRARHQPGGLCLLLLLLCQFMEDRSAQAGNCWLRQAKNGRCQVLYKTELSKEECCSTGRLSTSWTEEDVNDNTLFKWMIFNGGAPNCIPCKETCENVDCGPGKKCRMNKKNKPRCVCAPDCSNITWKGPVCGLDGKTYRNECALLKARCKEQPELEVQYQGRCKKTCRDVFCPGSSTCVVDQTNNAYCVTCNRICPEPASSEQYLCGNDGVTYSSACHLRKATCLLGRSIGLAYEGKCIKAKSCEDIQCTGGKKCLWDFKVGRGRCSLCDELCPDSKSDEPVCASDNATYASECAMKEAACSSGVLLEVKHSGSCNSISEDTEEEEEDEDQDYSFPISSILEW

[6] = target: Fibroblast growth factor 2 (Homo sapiens) (UniProt P09038); assay: FGF2 binders on small-molecule microarrays, primary screen, biochemical, small-molecule microarray, 635/667 nm fluorescence (AID 1133); settings: small-molecule microarray binding, FGF2, fluorescence 635/667; higher = more signal
Chain of Fibroblast growth factor 2 (Homo sapiens) (P09038 whole entry, looked up): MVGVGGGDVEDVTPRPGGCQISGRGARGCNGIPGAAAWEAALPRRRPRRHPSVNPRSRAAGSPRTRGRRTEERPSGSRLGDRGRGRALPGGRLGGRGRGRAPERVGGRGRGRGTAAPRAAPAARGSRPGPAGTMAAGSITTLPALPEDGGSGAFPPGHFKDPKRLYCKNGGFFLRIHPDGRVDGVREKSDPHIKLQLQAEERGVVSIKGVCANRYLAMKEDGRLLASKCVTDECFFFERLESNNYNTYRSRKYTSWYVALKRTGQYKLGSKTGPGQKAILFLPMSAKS

[7] = mitochondrial membrane potential change in A549 cells, profiling panel, cell-based, JC-1 fluorescence, basal, 24 h, 100 nL (AID 1138); settings: higher = more signal;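 also: A549 lung adenocarcinoma cells under basal conditions with no added stimulus; test concentration not given here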
Lefty1 = Lefty1 binders on small-molecule microarrays, primary screen, biochemical, small-molecule microarray, 635/667 nm fluorescence (AID 1139); settings: small-molecule microarray binding, fluorescence 635/667; higher = more signal
[8] = system: wheat germ agglutinin (Triticum aestivum), Alexa647-labelled; assay: wheat germ agglutinin binders on compound microarrays, profiling panel, artefact control for SMM control-protein annotation, biochemical, small-molecule microarray, 635/667 nm fluorescence (AID 1140); settings: WGA-A647 binding, 635 nm fluorescence, higher = more signal;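 also: score merges 667 nm feature emission with signal to noise over triplicate slides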
[9] = target: Luciferin 4-monooxygenase (Photinus pyralis) (UniProt P08659); assay: firefly luciferase enzyme inhibitors, primary screen, biochemical, luminescence, purified enzyme, 2006 set (AID 1141); settings: SteadyGlo luminescence, 30 min, higher = more signal, called active from +8 up or from −8 down;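 also: cell-free assay with purified firefly luciferase at 100 ng per well in PBS; test concentration not given here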
Chain of Luciferin 4-monooxygenase (Photinus pyralis) (P08659 whole entry, looked up): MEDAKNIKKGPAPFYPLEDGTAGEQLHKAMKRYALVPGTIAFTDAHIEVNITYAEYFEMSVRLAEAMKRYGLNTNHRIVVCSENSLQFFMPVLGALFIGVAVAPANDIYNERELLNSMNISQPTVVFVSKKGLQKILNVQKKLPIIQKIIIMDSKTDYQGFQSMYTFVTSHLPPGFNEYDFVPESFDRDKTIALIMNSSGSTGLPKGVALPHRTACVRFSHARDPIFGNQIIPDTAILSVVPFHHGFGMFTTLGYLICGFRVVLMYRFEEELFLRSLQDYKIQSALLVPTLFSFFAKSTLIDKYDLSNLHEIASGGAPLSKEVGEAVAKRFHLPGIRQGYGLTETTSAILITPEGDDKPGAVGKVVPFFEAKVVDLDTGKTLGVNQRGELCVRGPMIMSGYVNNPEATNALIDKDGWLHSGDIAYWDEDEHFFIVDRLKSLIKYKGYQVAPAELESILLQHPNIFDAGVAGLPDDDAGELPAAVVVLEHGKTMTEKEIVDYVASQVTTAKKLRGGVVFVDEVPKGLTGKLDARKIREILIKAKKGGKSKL

| SMILES | composite z-score [1] | composite z-score [2] | composite z-score [3] | composite z-score [4] | composite z-score [5] | composite z-score [6] | z-score [7] | composite z-score (Lefty1) | composite z-score [8] | z-score [9] |
| --- | --- | --- | --- | --- | --- | --- | --- | --- | --- | --- |
| C#CCCCON=C1C[C@@H](O)[C@@H](O)[C@@H]2[C@@H]3C(=O)N(c4cccc(Oc5ccccc5)c4)C(=O)[C@@H]3CC[C@@H]12 | -0.0428 | 1 | 0.181 | 0.945 | 0.304 | 0.224 | -0.786 | 0.481 | 0.632 | 1.02 (inactive) |
| Cc1cc2c(nc1C)CCCN2CC(O)CN1CCN(C)CC1 (stereo not given) | 1.51 | 0.1 | 0.648 | -0.702 | 0.936 | 0.688 | 0.63 | 0.409 | 1.02 | 0.246 (inactive) |
| COc1ccc(O[C@H]2C=C[C@@H](c3ccccc3)O[C@@H]2COC(=O)CCC(C)=NOC[C@@H](C)[C@H](OCc2ccccc2)C(C)C)cc1 | 0.904 | -0.834 | -0.592 | -1.24 | -0.865 | -0.621 | -0.345 | -0.338 | -0.606 | 1.05 (inactive) |
| COCCOC(=O)N1C(=O)[C@@]2(c3cc(C#CCNC(N)=O)ccc31)[C@H](c1ccc(O)cc1)N1[C@H](c3ccccc3)[C@H](c3ccccc3)OC(=O)[C@H]1[C@@H]2C(=O)N1CCCCCCC1 | 0.127 | 0.857 | 0.14 | 0.606 | 1.3 | 1.5 | -1.18 | 1.05 | 0.566 | 0.629 (inactive) |
| CCc1cc2c(nc1CC)CCN(CCC(C)=NOC(C)CN1CCCc3nc(C)c(C)cc31)C2 (stereo not given) | -0.295 | 0.973 | 0.63 | 0.398 | 1.31 | 0.631 | 1.2 | 1.29 | 0.467 | 0.62 (inactive) |
| COC(=O)[C@@]1(Cc2ccccc2)[C@H]2c3cc(C(=O)N4CCCC4)n(Cc4ccccn4)c3C[C@H]2CN1C(=O)c1ccccc1 | 1.81 | 1.26 | 0.846 | 0.412 | 1.24 | 0.354 | 0.449 | 0.19 | 0.236 | 1.93 (inactive) |
| CC(=O)O[C@H]1C2=C(C(=O)[C@@H]3O[C@@H]31)[C@H]1C(C)O[C@@H]2[C@@]23C(=O)[C@@H]4O[C@@H]4[C@@H](O)C2=CO[C@H](C)[C@@H]13 (stereo not given in full) | 0.0831 | 0.154 | -0.0962 | -0.735 | -0.419 | 0.877 | -1.12 | 0.0364 | -0.933 | 0.327 (inactive) |
| CC(C)CON=C1[C@H]2CCn3c(=O)n(-c4ccccc4)c(=O)n3[C@H]2[C@H](O)[C@@H]2O[C@H]12 | 0.0684 | 0.118 | 0.164 | 0.571 | 0.504 | 1.03 | -0.0655 | 0.475 | 0.201 | -0.408 (inactive) |
| N#Cc1ccc(NN2C(C(O)c3cc(C(F)(F)F)cc(C(F)(F)F)c3)C=CC3C(=O)N(c4ccccc4)C(=O)C32)cc1 (stereo not given) | 0.94 | 1.17 | 0.756 | 0.932 | 1.11 | -0.477 | 0.277 | 0.265 | 1.16 | -0.514 (inactive) |
| C=COC[C@H]1CN2[C@@H](CC[C@@H](C)[C@@H]2c2ccc(Br)cc2)C(=O)O1 | 1.25 | 0.394 | 0.0351 | 0.673 | 0.504 | 0.706 | 0.587 | 0.51 | 0.276 | -2.84 (inactive) |
| C=CCC(OC(C)=O)[C@@H]1[C@@H](N(Cc2cc3ccccc3o2)C(=O)Cc2ccc(F)cc2)c2cc(OCCCO)ccc2N1C(=O)Cc1ccc(OC)cc1 (stereo not given in full) | -0.419 | -1.14 | -0.0602 | 0.0188 | 0.354 | -0.271 | 0.919 | 0.158 | 0.0264 | -0.188 (inactive) |
| CCOC(=O)C1=CC[C@H]2C(=O)N(CC)C(=O)[C@@H]12 | 0.299 | 0.775 | -0.0436 | 0.775 | 0.269 | 0.218 | -1.1 | 0.443 | 0.433 | 1.69 (inactive) |
| CN(C)CCCNC(=O)[C@@H]1c2ccccc2C(=O)N(Cc2ccccc2)[C@H]1c1ccc(CO)cc1 | 0.514 | -0.958 | -0.193 | -0.355 | -0.242 | -0.158 | 1.85 | -0.201 | -0.0107 | -0.784 (inactive) |
| CCOC(=O)CCN1C(=O)[C@H]2[C@H]3[C@H](O)[C@H](O)CC(=O)[C@H]3CC[C@H]2C1=O | 0.683 | 0.676 | -0.186 | 0.29 | 0.369 | 0.364 | -0.648 | 0.413 | 0.125 | 0.524 (inactive) |
| COC(=O)[C@@]1(Cc2ccc(F)cc2)[C@H]2c3cc(C(=O)N(C)C)n(Cc4ccc(OC)c(OC)c4)c3C[C@H]2CN1C(=O)c1ccccc1 | 0.835 | -0.267 | 1.71 | 0.661 | -0.405 | -0.346 | 0.362 | -0.614 | 0.63 | 1.22 (inactive) |
| CO[C@@H]1COC(=O)[C@H](C)NC(=O)[C@@H](C)COC(=O)CCC[C@H]1C | -0.356 | 0.0754 | 0.574 | -0.796 | 0.775 | 0.851 | -0.816 | 0.784 | 0.405 | 0.981 (inactive) |
| Cc1ccc(C2CC=C(C(=O)O)CN2S(=O)(=O)c2ccc(C)cc2)cc1 (stereo not given) | 1.26 | 1.17 | 0.286 | 0.566 | 0.158 | 0.0208 | -1.23 | 0.0504 | 0.718 | 1.64 (inactive) |
| CCc1cc2c(nc1CC)CCN(CCC(C)=NOC[C@@H](O)COCc1ccco1)C2 | 1.31 | -0.952 | -0.439 | -0.19 | 1.47 | 1.53 | 1.69 | 1.53 | 0.182 | -0.85 (inactive) |
| CCOC(=O)NN=C1C[C@@H](O)[C@@H](O)[C@@H]2[C@@H]3C(=O)N(CC)C(=O)[C@@H]3CC[C@@H]12 | 0.249 | 0.707 | 0.25 | 0.356 | 0.314 | -0.0549 | 0.0102 | 0.476 | -0.203 | 0.439 (inactive) |
| COC(=O)[C@]1(CO)N=C(c2ccc(OCCCO)cc2)O[C@@H]1c1ccccc1N=[N+]=[N-] | 1.3 | 0.541 | -0.277 | 0.633 | 1.43 | 1.6 | 0.299 | 0.83 | -0.119 | -1.64 (inactive) |
| CO[C@H]1COC(=O)[C@@H]2CCCN2C(=O)[C@@H](C)COC(=O)CC=C[C@@H]1C | 1.42 | -0.217 | -0.114 | 0.112 | 1.02 | 1.46 | -0.409 | 0.898 | -0.114 | 1.29 (inactive) |
| O=C1[C@H]2[C@H]3[C@H](O)[C@H](O)CC(=NOCc4ccccc4)[C@H]3CC[C@H]2C(=O)N1c1cccc(Oc2ccccc2)c1 | 0.623 | 1.09 | 0.333 | 0.796 | 0.663 | 1.23 | 0.12 | 0.772 | 0.623 | 0.549 (inactive) |
| Cc1ccc(S(=O)(=O)N[C@@H]2COC(=O)[C@H](C)COC(=O)CC=C[C@H]2C)cc1 | -0.419 | -0.0268 | -0.232 | -0.305 | 1.35 | 0.98 | 0.26 | 1.38 | -0.277 | -0.181 (inactive) |
| CN1C(=O)[C@@]2(CCC(=O)OC(C)(C)C)N=C(c3ccc(OCCCO)cc3)O[C@H]2c2ccccc21 | 1.87 | 1.17 | 0.102 | 0.411 | 1.36 | 0.611 | 1.33 | 0.369 | 0.761 | -2.62 (inactive) |
| O=C1C[C@@H](O)[C@@H](O)[C@@H]2[C@@H]3C(=O)N(c4cccc(Oc5ccccc5)c4)C(=O)[C@@H]3CC[C@@H]12 | 0.161 | 0.783 | 0.35 | 0.725 | 0.91 | 0.679 | 0.844 | 0.661 | 0.428 | -0.44 (inactive) |
| C=CCOC(=O)[C@H]1[C@@H]2C(=O)O[C@@H](c3ccccc3)[C@@H](c3ccccc3)N2[C@@H](c2ccc(OCCOC(=O)[C@H]3C[C@H]4C(=O)N5CCC[C@H]5C(=O)N4[C@H]3c3cccc(OCCO)c3)cc2)[C@]12C(=O)Nc1ccc(I)cc12 | 3.59 | 1.25 | -0.259 | 0.97 | 1.46 | 1.68 | 0.445 | 1.37 | 1.5 | 0.108 (inactive) |
| COC(=O)[C@@H]1N=C(c2ccc(OCCCO)cc2)O[C@@H]1c1ccccc1N=[N+]=[N-] | 1.99 | 1.21 | 0.942 | 0.077 | 0.499 | -0.253 | 0.484 | -0.394 | 1.04 | -17.9 (active) |
| COC(=O)[C@@]1(Cc2ccc(F)cc2)[C@@H]2C(=CC(=O)[C@H]2CC(=O)C(=O)N(C)C)CN1C(=O)c1ccccc1 | 2.36 | 1.26 | 1.09 | 0.981 | 0.635 | -0.54 | 0.589 | -0.421 | 0.847 | 1.24 (inactive) |
